Source: the supplement of paper PMC11732987, “Enantioselective OTUD7B fragment discovery through chemoproteomics screening and high-throughput optimisation” (Communications Chemistry, 2025)

Columns and labels:
Experiment in all cases: log2 ratio of Biotin-Ahx-Ub-VS probe labelling (fragment/DMSO); higher = less target engagement (more negative = stronger competition), active = hit call of the paper (q ≤ 0.05, log2 ratio ≤ -1)
Conditions in all cases: compound concentration: 200 uM; treatment time: 3 h
[1] = target: T1, OTUD6B (UniProt Q8N6M0)
T1 sequence (whole entry): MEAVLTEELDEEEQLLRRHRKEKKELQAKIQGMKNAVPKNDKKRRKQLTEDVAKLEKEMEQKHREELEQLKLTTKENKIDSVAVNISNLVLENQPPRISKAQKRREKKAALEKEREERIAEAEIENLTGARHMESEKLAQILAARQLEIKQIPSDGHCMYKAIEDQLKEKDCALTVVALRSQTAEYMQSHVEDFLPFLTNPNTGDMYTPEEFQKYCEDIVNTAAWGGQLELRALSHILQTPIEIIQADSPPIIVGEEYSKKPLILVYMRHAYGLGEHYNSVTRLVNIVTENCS
In short: (§1)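 Triplicate samples of HEK293T lysate, 495 µg each, received fragment at 200 µM or vehicle for 3 h, followed by Biotin-Ahx-Ub-VS (0.5 µM final) for 1 h. After NeutrAvidin enrichment of labelled DUBs and LysC/trypsin digestion, peptides were run by diaPASEF LC-MS/MS. The values are average log2 fragment/vehicle ratios from global-median-normalised Spectronaut label-free quantities, tested by unpaired t-test on proteins having ≥2 unique peptides.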

[2] = target: T2, OTUD7B (UniProt Q6GQQ9)
T2 sequence (whole entry): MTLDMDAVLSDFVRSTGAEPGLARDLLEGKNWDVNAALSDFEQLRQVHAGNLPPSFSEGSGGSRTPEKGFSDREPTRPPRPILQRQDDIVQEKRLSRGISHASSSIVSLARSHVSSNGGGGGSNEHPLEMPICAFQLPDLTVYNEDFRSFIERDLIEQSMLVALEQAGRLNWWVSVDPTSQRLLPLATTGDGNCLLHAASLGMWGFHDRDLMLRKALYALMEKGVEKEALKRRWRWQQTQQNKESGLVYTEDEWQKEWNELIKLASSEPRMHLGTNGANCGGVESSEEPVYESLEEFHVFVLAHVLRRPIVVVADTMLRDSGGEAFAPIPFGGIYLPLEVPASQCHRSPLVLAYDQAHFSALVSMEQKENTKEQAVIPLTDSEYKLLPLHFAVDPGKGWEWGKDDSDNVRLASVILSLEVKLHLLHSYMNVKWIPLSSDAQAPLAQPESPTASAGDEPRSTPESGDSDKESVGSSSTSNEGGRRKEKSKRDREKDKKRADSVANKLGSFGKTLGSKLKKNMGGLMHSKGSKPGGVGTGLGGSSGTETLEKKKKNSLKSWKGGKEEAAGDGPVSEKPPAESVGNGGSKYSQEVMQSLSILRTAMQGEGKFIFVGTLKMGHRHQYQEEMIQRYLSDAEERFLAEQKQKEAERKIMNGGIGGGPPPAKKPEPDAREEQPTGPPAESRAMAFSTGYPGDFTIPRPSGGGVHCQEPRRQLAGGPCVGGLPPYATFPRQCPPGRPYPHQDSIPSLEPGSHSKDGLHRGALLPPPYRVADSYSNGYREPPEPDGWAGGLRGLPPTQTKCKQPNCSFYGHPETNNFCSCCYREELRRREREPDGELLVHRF
In short: as §1

[3] = target: PRPF8 (UniProt Q6P2Q9)
In short: as §1

[4] = target: T3, PSMD7 (UniProt P51665)
T3 sequence (whole entry): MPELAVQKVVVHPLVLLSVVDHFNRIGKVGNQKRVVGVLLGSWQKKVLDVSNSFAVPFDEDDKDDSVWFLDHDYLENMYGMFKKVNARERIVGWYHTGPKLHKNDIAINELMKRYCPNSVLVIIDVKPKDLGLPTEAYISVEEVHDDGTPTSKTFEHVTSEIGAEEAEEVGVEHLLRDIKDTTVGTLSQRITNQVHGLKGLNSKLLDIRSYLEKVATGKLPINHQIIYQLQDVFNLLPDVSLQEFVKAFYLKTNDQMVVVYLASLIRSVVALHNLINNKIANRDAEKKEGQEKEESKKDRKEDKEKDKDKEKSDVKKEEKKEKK
In short: as §1

[5] = target: UCHL1 (UniProt P09936)
Chain of UCHL1 (P09936 whole entry, looked up): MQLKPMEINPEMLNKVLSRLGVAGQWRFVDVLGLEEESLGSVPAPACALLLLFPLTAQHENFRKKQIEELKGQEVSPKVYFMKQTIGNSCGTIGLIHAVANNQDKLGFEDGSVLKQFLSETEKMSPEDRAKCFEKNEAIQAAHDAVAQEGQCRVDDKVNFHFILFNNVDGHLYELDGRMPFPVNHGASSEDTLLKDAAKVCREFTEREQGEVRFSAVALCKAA
In short: as §1

[6] = target: T4, UCHL3 (UniProt P15374)
T4 sequence (whole entry): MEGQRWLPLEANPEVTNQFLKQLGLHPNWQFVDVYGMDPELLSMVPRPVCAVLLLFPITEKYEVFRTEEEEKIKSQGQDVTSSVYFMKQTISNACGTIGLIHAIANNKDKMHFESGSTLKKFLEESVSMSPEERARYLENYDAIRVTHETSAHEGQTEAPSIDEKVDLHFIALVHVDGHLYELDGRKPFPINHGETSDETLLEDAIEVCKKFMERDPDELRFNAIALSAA
In short: as §1

[7] = target: T5, UCHL5 (UniProt Q9Y5K5)
T5 sequence (whole entry): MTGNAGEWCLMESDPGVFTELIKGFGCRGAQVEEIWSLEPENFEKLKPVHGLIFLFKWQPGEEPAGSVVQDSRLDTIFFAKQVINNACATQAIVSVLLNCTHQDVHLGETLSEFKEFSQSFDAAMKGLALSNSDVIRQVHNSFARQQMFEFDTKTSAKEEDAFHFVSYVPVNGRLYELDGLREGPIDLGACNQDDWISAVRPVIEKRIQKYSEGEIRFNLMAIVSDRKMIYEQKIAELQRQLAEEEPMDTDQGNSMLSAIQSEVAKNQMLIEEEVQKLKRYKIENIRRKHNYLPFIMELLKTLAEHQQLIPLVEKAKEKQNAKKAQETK
In short: as §1

[8] = target: USP10 (UniProt Q14694)
Chain of USP10 (Q14694 whole entry): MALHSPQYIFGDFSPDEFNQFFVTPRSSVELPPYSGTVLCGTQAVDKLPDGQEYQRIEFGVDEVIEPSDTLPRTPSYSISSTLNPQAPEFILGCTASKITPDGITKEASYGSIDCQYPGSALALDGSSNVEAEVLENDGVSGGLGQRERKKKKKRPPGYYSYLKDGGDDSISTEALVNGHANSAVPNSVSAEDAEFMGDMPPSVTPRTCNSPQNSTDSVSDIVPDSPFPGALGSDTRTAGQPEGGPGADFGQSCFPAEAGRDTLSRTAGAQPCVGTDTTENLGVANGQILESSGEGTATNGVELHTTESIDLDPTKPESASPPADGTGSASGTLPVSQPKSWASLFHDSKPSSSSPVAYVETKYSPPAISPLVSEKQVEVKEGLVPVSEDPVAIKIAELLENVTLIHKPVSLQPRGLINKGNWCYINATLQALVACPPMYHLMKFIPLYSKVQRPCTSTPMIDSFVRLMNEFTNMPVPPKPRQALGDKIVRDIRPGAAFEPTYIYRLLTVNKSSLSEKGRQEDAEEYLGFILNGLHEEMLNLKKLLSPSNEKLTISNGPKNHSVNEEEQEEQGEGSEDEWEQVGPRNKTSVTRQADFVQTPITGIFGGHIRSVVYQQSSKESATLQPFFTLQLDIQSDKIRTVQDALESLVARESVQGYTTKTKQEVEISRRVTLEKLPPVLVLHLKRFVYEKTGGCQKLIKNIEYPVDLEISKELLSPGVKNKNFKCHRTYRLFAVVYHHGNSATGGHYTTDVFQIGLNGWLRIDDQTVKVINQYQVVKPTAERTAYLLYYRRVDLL
In short: as §1

[9] = target: T6, USP15 (UniProt Q9Y4E8)
T6 sequence (whole entry): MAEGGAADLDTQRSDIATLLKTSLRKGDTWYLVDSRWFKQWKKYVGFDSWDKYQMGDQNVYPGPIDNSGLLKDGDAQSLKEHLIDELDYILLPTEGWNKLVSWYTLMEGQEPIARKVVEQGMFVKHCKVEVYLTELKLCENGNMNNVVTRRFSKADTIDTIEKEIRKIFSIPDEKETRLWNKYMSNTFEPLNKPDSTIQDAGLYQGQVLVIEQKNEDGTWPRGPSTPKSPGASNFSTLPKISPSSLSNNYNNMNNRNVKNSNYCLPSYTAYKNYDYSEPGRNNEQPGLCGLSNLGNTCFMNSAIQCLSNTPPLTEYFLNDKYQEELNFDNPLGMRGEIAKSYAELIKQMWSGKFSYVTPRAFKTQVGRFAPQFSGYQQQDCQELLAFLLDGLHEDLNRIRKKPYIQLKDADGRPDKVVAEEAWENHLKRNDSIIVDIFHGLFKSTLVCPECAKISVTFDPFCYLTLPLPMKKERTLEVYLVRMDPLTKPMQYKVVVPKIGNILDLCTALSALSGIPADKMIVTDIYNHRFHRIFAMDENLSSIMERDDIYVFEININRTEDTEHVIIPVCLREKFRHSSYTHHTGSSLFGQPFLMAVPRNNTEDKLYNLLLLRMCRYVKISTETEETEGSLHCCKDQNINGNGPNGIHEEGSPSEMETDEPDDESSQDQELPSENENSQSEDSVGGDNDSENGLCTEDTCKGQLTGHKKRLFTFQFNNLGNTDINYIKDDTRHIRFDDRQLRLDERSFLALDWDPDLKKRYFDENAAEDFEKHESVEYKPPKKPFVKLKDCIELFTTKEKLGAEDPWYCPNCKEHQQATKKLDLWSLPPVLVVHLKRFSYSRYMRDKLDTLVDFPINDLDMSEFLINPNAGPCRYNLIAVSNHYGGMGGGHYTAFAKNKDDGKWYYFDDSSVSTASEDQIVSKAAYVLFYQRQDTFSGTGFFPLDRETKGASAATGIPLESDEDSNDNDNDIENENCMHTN
In short: as §1

[10] = target: USP16 (UniProt Q9Y5T5)
Chain of USP16 (Q9Y5T5 whole entry, looked up): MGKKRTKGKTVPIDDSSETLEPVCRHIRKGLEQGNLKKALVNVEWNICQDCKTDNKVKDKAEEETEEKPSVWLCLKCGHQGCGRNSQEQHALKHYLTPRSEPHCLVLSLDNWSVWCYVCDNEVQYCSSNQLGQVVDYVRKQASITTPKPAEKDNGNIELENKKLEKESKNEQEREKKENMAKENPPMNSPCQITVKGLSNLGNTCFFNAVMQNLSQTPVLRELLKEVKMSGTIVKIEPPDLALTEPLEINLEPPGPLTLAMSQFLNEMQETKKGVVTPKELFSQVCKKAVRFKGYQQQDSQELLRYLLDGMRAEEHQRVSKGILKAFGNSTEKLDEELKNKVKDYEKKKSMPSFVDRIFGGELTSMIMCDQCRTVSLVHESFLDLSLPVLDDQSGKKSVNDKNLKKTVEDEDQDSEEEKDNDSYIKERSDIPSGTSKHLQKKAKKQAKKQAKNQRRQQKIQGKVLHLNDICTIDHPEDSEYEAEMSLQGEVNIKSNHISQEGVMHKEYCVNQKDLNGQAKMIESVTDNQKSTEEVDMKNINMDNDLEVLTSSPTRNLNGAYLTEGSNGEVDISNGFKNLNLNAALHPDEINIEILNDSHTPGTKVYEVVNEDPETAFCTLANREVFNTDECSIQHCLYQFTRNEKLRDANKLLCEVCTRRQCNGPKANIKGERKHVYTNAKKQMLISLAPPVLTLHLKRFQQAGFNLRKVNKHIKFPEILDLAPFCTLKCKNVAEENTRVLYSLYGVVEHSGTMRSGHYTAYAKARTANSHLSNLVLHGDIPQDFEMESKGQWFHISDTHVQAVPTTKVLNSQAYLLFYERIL
In short: as §1

Measured: log2 ratio of Biotin-Ahx-Ub-VS probe labelling

CC(=O)C1CCCCN1C(=O)CCl (stereo not given)
active: [5] -1.44
inactive: [1] 0.00453 | [2] -0.279 | [3] 0.0549 | [4] 0.203 | [6] 0.181 | [7] -0.0871 | [8] -0.0595 | [9] -0.162 | [10] -0.109
